Measurements taken from the supplement of paper PMC7411054.
Counter-ions that a name gives are not always drawn.

What follows are molecules tested on A549-CANX-COX4 (assay: lowest phenotypically active concentration; higher = less potent). Conditions: treatment time: 24 h.
Outline: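 The reporter lines, fifteen in total and built by gene editing in A549, HepG2 and WPMY1 cells, used BFP for segmentation alongside GFP and RFP/FusionRed markers. Each was treated at 0.3, 1, 3 or 9 µM for 24 h in four wells and then imaged live, with live-cell features normalised to solvent control wells. Deviation meant ≥3 of 4 wells beyond the 95th percentile of control Euclidean distances; reproducibility meant a median replicate Pearson correlation above the 95th percentile of non-replicates. Only conditions meeting both were scored as phenotypically active.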

How did the “lowest phenotypically active concentration” value turn out when `COc1cc2c(c(OC)c1OC)-c1ccc(O)c(=O)cc1[C@@H](N)CC2` [Trimethylcolchicinic acid] was run?
Its value is 9 µM.

How did the “lowest phenotypically active concentration” value turn out when `C[C@@]1(CO)[C@H](O)CC[C@@]2(C)[C@H]1CC[C@H]1C[C@@H]3C[C@@]12CC[C@]3(O)CO` [Aphidicolin] was run?
Its value is ≤ 0.3 µM.

Which “lowest phenotypically active concentration” value does the source give for `COC(=O)[C@@]1(O)C[C@H]2O[C@]1(C)n1c3ccccc3c3c4c(c5c6ccccc6n2c5c31)C(=O)NC4` here?
Its value is ≤ 0.3 µM.

With `COc1ccc(N(C(=O)Oc2c(C)cccc2C)c2ccnc(Nc3ccc(N4CCN(C)CC4)cc3)n2)c(OC)c1` as the molecule, how does the “lowest phenotypically active concentration” value read?
Its value is 3 µM.

How did the “lowest phenotypically active concentration” value turn out when `CC[C@@H]1C=CC=CC[C@H](C)[C@@H](O)[C@](C)(O)C(=O)[C@H](C)[C@@H](O)[C@H](C)C(=O)[C@H](C)[C@@H](O)[C@H](C)C=CC(=O)O[C@H]2[C@@H](C)[C@@H](CC1)O[C@@]1(CC[C@@H](C)[C@@H](C[C@H](C)O)O1)[C@@H]2C` [Oligomycin A] was run?
The value was ≤ 0.3 µM.

With `CC(C)[C@@]1(NC(=O)[C@@H]2C[C@@H]3c4cccc5[nH]cc(c45)C[C@H]3N(C)C2)O[C@@]2(O)[C@@H]3CCCN3C(=O)[C@H](Cc3ccccc3)N2C1=O` [Dihydroergocristine mesylate] as the molecule, how does the “lowest phenotypically active concentration” value read?
The value was 9 µM.

`C[C@]12CC[C@H]3[C@@H](CC[C@]4(O)C[C@@H](O)CC[C@]34C=O)[C@@]1(O)CC[C@@H]2C1=CC(=O)OC1` [Strophanthidin] was tested. Which “lowest phenotypically active concentration” value did it give?
Its value is ≤ 0.3 µM.

`C=C1[C@@H](O)C2C=CC[C@H](C)C(=O)[C@](C)(O)C=C[C@@H](OC(C)=O)[C@]23C(=O)N[C@H](Cc2ccccc2)[C@@H]3[C@@H]1C` (stereo partly drawn) [Cytochalasin D] was tested. Which “lowest phenotypically active concentration” value did it give?
Its value is ≤ 0.3 µM.
